Measured values: PubChem BioAssay
For part of these data: Results with a measured potency or affinity are listed apart. Calls of active or inactive are those of the source. Unless noted, no rule for the calls is given here.

Experiments:
[1] = antimalarial activity against Dd2 strain (AID 2302;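 active = growth inhibition above 50% at the single 2 µM test dose, taken to imply half-maximal potency below 2 µM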;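 also: 0% = DMSO untreated growth and 100% = chloroquine plus artemisinin killed control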); details: P. falciparum Dd2 in RBCs, LDH growth readout, 72 h; at 2 µM; hits give high values
[2] = HepG2 cytotoxicity, primary screen, cytotoxicity control for P. falciparum antimalarial project, cell-based, ATP luminescence (AID 2303;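 active = inhibition above 50%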;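 also: 0% = DMSO wells and 100% = digitonin-killed cells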); details: HepG2 viability, 24-48 h, at 10 µM, hits give high values
[3] = biological target: L-lactate dehydrogenase (Plasmodium falciparum (isolate CDC / Honduras)) (UniProt Q27743); experiment: PfLDH activity inhibition – cell lysate, 3D7 strain, counter-screen for P. falciparum growth inhibition project (AID 2304);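 also: 0% = vehicle and 100% = reference inhibitor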; details: P. falciparum 3D7 crude extract, LDH APAD/NBT absorbance; at 2 µM; hits give high values
L-lactate dehydrogenase (Plasmodium falciparum (isolate CDC / Honduras)), sequence (Q27743 whole entry, looked up): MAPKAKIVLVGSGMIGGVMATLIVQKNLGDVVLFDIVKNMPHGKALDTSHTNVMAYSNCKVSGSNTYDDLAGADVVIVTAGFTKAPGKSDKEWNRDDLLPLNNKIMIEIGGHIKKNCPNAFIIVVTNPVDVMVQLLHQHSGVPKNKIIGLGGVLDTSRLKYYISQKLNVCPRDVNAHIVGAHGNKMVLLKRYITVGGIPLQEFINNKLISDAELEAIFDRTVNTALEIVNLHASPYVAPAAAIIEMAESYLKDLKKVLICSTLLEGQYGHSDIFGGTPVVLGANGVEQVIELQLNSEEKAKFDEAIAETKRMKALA

[4] = inhibition of 3D7 malaria parasite growth – strain 3D7 (AID 2306);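 also: 0% = DMSO wells and 100% = chloroquine plus artemisinin control wells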; details: P. falciparum 3D7 erythrocytic growth, LDH absorbance, 72 h; at 2 µM; hits give high values
[5] = biological target: Calcium-dependent protein kinase 1 (Plasmodium falciparum (isolate 3D7)) (UniProt P62344); experiment: PfCDPK1 kinase inhibitors, biochemical, TCAMS library (AID 1159585; cut-off not given, nearly all actives have IC50 up to about 0.98 µM;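 also: inhibitors leave more ATP so luminescence rises with inhibition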); details: recombinant PfCDPK1, Kinase-Glo ATP depletion luminescence
Calcium-dependent protein kinase 1 (Plasmodium falciparum (isolate 3D7)), sequence (P62344 whole entry, looked up): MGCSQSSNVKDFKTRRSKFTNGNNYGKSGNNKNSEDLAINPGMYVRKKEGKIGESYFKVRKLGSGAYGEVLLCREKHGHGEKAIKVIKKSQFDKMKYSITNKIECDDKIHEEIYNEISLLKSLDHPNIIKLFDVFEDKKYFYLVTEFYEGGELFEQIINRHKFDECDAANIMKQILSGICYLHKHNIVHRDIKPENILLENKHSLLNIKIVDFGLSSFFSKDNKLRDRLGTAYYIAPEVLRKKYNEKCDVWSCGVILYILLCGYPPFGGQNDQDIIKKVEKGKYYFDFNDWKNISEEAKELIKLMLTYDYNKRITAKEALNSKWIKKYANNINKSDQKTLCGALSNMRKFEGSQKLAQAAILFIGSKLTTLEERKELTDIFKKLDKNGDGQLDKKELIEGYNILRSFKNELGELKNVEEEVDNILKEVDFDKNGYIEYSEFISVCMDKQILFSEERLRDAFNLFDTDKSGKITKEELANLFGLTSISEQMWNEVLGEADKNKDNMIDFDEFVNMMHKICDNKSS

[6] = biological target: Plasmodium falciparum protein kinase 6 (PK6, PF3D7_1337100) (UniProt Q8IDW1); experiment: PfPK6 kinase inhibitors, biochemical, TCAMS library (AID 1159586); details: recombinant PfPK6, Kinase-Glo ATP depletion luminescence
Plasmodium falciparum protein kinase 6 (PK6, PF3D7_1337100), sequence (Q8IDW1 1-305): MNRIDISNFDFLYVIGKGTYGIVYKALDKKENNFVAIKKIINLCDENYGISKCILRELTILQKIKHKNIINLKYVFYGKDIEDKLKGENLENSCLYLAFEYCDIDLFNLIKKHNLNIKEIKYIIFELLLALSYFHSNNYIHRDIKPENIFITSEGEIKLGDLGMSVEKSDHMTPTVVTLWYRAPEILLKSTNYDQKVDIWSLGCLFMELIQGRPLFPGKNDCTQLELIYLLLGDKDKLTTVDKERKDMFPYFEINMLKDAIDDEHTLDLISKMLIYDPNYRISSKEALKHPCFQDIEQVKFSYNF

[7] = biological target: Protein kinase 7 (PK7), Plasmodium falciparum 3D7 (PF3D7_0213400) (UniProt Q7YTF7); experiment: inhibition of Plasmodium PK7 catalytic activity – biochemical, TCAMS antimalarial set, Kinase-Glo luminescence (AID 1159587); details: recombinant PfPK7, Kinase-Glo ATP depletion luminescence
Protein kinase 7 (PK7), Plasmodium falciparum 3D7 (PF3D7_0213400), sequence (Q7YTF7 1-343): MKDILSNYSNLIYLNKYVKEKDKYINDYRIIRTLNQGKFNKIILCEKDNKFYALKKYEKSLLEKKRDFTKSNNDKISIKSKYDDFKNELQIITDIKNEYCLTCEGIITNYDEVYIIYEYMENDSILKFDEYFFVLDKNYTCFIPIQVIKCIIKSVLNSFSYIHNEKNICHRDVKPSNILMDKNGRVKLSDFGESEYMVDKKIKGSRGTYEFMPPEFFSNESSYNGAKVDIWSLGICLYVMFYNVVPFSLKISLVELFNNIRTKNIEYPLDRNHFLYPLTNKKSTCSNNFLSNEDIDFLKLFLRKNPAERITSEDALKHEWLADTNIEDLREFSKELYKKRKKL

[8] = biological target: Calcium-dependent protein kinase 4 (Plasmodium falciparum (isolate 3D7)) (UniProt Q8IBS5); experiment: PfCDPK4 kinase inhibitors, biochemical, TCAMS library (AID 1159588; cut-off not given, nearly all actives have IC50 up to about 0.91 µM); details: recombinant PfCDPK4, Kinase-Glo ATP depletion luminescence
Calcium-dependent protein kinase 4 (Plasmodium falciparum (isolate 3D7)), sequence (Q8IBS5 whole entry, looked up): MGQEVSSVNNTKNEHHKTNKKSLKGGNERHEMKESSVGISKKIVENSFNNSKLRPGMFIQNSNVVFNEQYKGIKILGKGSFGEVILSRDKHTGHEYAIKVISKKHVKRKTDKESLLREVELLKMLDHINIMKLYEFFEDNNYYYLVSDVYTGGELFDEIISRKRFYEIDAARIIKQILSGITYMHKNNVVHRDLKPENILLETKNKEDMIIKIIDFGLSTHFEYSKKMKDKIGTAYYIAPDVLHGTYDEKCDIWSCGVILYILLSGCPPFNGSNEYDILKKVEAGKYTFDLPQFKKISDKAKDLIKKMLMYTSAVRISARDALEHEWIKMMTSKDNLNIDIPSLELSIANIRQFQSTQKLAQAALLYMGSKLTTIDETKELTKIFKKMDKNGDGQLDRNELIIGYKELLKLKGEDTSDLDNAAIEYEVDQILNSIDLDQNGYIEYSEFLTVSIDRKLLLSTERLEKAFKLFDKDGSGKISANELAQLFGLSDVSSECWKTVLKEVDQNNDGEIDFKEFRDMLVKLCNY

COc1cc(C2CCN(CCCCNC(=O)c3ccc(NC(=O)c4ccc(Cl)c(Cl)c4)cc3)CC2)ccc1OC(C)C
inactive: inhibition [2] 45% | inhibition [3] -5% | outcome [5] | outcome [6] | outcome [7] | outcome [8]
active: growth inhibition [1] 96% | growth inhibition [4] 101%

CC[C@]1(C)C[C@@H](NC(=O)NC(=O)c2ccc(OC)cc2)[C@]2(C)[C@H](C)CC[C@]3(CCC(=O)[C@H]32)[C@@H](C)[C@@H]1OC(=O)NC(=O)c1ccc(OC)cc1
inactive: inhibition [2] 10% | inhibition [3] -5% | outcome [5] | outcome [6] | outcome [7] | outcome [8]
active: growth inhibition [1] 98% | growth inhibition [4] 100%

O=C(Nc1ccc(-c2nc3ccccc3[nH]2)cc1)c1ccc([N+](=O)[O-])s1
inactive: inhibition [3] -6% | outcome [5] | outcome [6] | outcome [7] | outcome [8]
active: growth inhibition [1] 77% | inhibition [2] 83% | growth inhibition [4] 101%

COc1ccc2nccc([C@@H](O)CN3CCC(NCC(=O)Nc4cc(F)cc(F)c4)CC3)c2n1
inactive: growth inhibition [1] 28% | inhibition [2] 18% | inhibition [3] -8% | outcome [5] | outcome [6] | outcome [7] | outcome [8]
active: growth inhibition [4] 89%

CC(=O)N[C@H](C(=O)Nc1ccc(-c2ccc(-c3nc4ccc(C(F)(F)F)cc4[nH]3)s2)cc1)C(C)C
inactive: inhibition [2] 42% | inhibition [3] 2% | outcome [5] | outcome [6] | outcome [7] | outcome [8]
active: growth inhibition [1] 61% | growth inhibition [4] 88%

Nc1cccc(CNCc2ccc(-c3ccc(-c4nc5ccc(F)cc5[nH]4)s3)cc2)c1
inactive: inhibition [2] 12% | inhibition [3] 1% | outcome [5] | outcome [6] | outcome [7] | outcome [8]
active: growth inhibition [1] 93% | growth inhibition [4] 102%

CCCCCCCCN1CCN(CCCCCCNc2c3ccccc3nc3ccccc23)CC1
inactive: inhibition [3] -4% | outcome [5] | outcome [6] | outcome [7] | outcome [8]
active: growth inhibition [1] 100% | inhibition [2] 100% | growth inhibition [4] 101%

Cc1cnc(C(=O)Nc2cccc(-c3cccc(-c4nc5c(C)cccc5[nH]4)c3)c2)cn1
inactive: growth inhibition [1] 45% | inhibition [2] 15% | inhibition [3] -1% | outcome [5] | outcome [6] | outcome [7] | outcome [8]
active: growth inhibition [4] 99%

CCc1c[nH]c2c(N3CCCC3=O)cc(C(=O)N[C@@H](Cc3ccccc3)[C@H](O)CNC(C)(C)CCCC(C)C)cc12
inactive: inhibition [2] 22% | inhibition [3] 1% | outcome [5] | outcome [6] | outcome [7] | outcome [8]
active: growth inhibition [1] 97% | growth inhibition [4] 96%

CN1CCC(NCc2ccc(-c3ccc(Cl)cc3)cc2)CC1
active: inhibition [2] 50% | growth inhibition [4] 99%
inactive: growth inhibition [1] 43% | inhibition [3] 6% | outcome [5] | outcome [6] | outcome [7] | outcome [8]

COc1ccc2ccccc2c1CON1C(N)=NC(N)=NC1(C)C
active: growth inhibition [4] 94%
inactive: growth inhibition [1] 5% | inhibition [2] 25% | inhibition [3] -7% | outcome [5] | outcome [6] | outcome [7] | outcome [8]

O=C(Nc1cccc(CN2CCN(Cc3ccc(O)cc3)CC2)c1)c1ccc(-c2ccccc2)cc1
inactive: inhibition [2] 40% | inhibition [3] 1% | outcome [5] | outcome [6] | outcome [7] | outcome [8]
active: growth inhibition [1] 67% | growth inhibition [4] 101%

COc1ccc(CN2CCC2=O)c(OC)c1
active: growth inhibition [1] 96% | growth inhibition [4] 98%
inactive: inhibition [2] 0% | inhibition [3] -6% | outcome [5] | outcome [6] | outcome [7] | outcome [8]

CCOC(=O)N1CCC(NC(=O)c2ccc(C(C)(C)C)cc2OC)CC1
inactive: growth inhibition [1] -5% | inhibition [2] -7% | inhibition [3] 0% | outcome [5] | outcome [6] | outcome [7] | outcome [8]
active: growth inhibition [4] 88%

CCNc1cc(C(=O)N[C@@H](Cc2ccccc2)[C@H](O)CNC(C)(C)c2cccc(OC)c2)cc(N2CCCC2=O)c1
active: growth inhibition [1] 99% | growth inhibition [4] 100%
inactive: inhibition [2] -3% | inhibition [3] -6% | outcome [5] | outcome [6] | outcome [7] | outcome [8]

Oc1cccc2c1CC(NCc1ccccc1)CC2 (configuration not stated)
inactive: growth inhibition [1] 24% | inhibition [2] 4% | inhibition [3] 6% | outcome [5] | outcome [6] | outcome [7] | outcome [8]
active: growth inhibition [4] 90%

Cc1ccc2nc(-c3cc(-c4ccc(CO)cc4)cnc3N)[nH]c2c1
active: inhibition [2] 52% | growth inhibition [4] 95%
inactive: growth inhibition [1] 6% | inhibition [3] 9% | outcome [5] | outcome [6] | outcome [7] | outcome [8]

CCC[C@@H]([C@@H](Cc1ccc(C)s1)C(=O)N[C@@H](CNC(C)=O)C(=O)Nc1nccs1)N(O)C=O
inactive: inhibition [2] -1% | inhibition [3] 2% | outcome [5] | outcome [6] | outcome [7] | outcome [8]
active: growth inhibition [1] 96% | growth inhibition [4] 97%

Cc1c(C)n(C2CCCCC2)c2ncnc(OC3CCN(CC(=O)N4CCCC4)CC3)c12
inactive: inhibition [2] 31% | inhibition [3] -4% | outcome [5] | outcome [6] | outcome [7] | outcome [8]
active: growth inhibition [1] 59% | growth inhibition [4] 95%

COc1cc(Cc2cnc(N)nc2N)cc(OCCCN2C(=O)c3ccccc3C2=O)c1OC
active: growth inhibition [4] 96%
inactive: growth inhibition [1] -3% | inhibition [2] -1% | inhibition [3] 1% | outcome [5] | outcome [6] | outcome [7] | outcome [8]

COc1ccccc1CNc1nc(Nc2ccccc2C)nc2ccccc12
active: growth inhibition [1] 67% | growth inhibition [4] 101%
inactive: inhibition [2] 24% | inhibition [3] -1% | outcome [5] | outcome [6] | outcome [7] | outcome [8]

COc1ccc(CC2(CO)CCN(Cc3ccc(O)c(Cl)c3)CC2)cc1
inactive: growth inhibition [1] 14% | inhibition [2] -6% | inhibition [3] -2% | outcome [5] | outcome [6] | outcome [7] | outcome [8]
active: growth inhibition [4] 98%

CN(C)Cc1cccc(-c2ccc(NC(=O)c3ccc4c(=O)n(Cc5ccoc5)cnc4c3)cc2)c1
inactive: growth inhibition [1] 9% | inhibition [3] 3% | outcome [5] | outcome [6] | outcome [7] | outcome [8]
active: inhibition [2] 54% | growth inhibition [4] 98%

CCC(=O)c1c(C)n(-c2ncnc3c2nc(C)n3-c2ccc(C)cc2C)c2ccccc12
active: growth inhibition [1] 78% | growth inhibition [4] 96%
inactive: inhibition [2] -16% | inhibition [3] -2% | outcome [5] | outcome [6] | outcome [7] | outcome [8]

Cc1cc2cc(NC(=O)Nc3ccnc4ccccc34)ccc2n1C
active: growth inhibition [4] 90%
inactive: growth inhibition [1] 33% | inhibition [2] 17% | inhibition [3] 4% | outcome [5] | outcome [6] | outcome [7] | outcome [8]

CCN(c1cc(C)nc(Nc2ccc(Cl)cc2)n1)[C@H]1CCN(Cc2ccccc2)C1
active: growth inhibition [4] 94%
inactive: growth inhibition [1] 31% | inhibition [2] 46% | inhibition [3] 2% | outcome [5] | outcome [6] | outcome [7] | outcome [8]

Cc1ccccc1N1CCN(c2ccc(C(=O)NC3CC3)cn2)CC1
inactive: inhibition [2] 14% | inhibition [3] 0% | outcome [5] | outcome [6] | outcome [7] | outcome [8]
active: growth inhibition [1] 96% | growth inhibition [4] 96%

CCOC(=O)[C@H](Cc1cccc2ccccc12)NC(=O)[C@H](CCC(=O)OC(C)(C)C)NC(=O)c1ccc(N(C)Cc2cnc3nc(N)nc(N)c3n2)cc1
inactive: inhibition [3] -2% | outcome [5] | outcome [6] | outcome [7] | outcome [8]
active: growth inhibition [1] 96% | inhibition [2] 66% | growth inhibition [4] 93%

CC(C)CCn1c(Sc2ccc(C#N)c([N+](=O)[O-])c2)nnc1-c1ccc(Cl)cc1
inactive: growth inhibition [1] 39% | inhibition [2] 25% | inhibition [3] -1% | outcome [5] | outcome [6] | outcome [7] | outcome [8]
active: growth inhibition [4] 90%

CCN1CCC(N(Cc2ccc(-c3ccc(C(F)(F)F)s3)cc2)C(=O)Cn2c(CCc3cccc(F)c3F)nc(=O)c3ccccc32)CC1
inactive: inhibition [2] 47% | inhibition [3] 7% | outcome [5] | outcome [6] | outcome [7] | outcome [8]
active: growth inhibition [1] 95% | growth inhibition [4] 93%

CN(C)c1ccc(C=Cc2ccc3ccccc3n2)c(Cl)c1
active: growth inhibition [1] 95% | inhibition [2] 59% | growth inhibition [4] 94%
inactive: inhibition [3] 1% | outcome [5] | outcome [6] | outcome [7] | outcome [8]

CC(C)CNC(=O)c1cncc(-c2ccc(CNCCCc3ccccc3)cc2)c1
active: growth inhibition [1] 73% | growth inhibition [4] 101%
inactive: inhibition [2] 28% | inhibition [3] -6% | outcome [5] | outcome [6] | outcome [7] | outcome [8]

COCCCNc1sc(S(=O)(=O)c2ccccc2)nc1S(=O)(=O)c1ccc(C)cc1
inactive: growth inhibition [1] 44% | inhibition [2] 7% | inhibition [3] -1% | outcome [5] | outcome [6] | outcome [7] | outcome [8]
active: growth inhibition [4] 84%

COc1ccc(-c2cccc(NC(=O)c3cccc(C#N)c3)c2)cc1CNC(C)C
inactive: inhibition [2] 22% | inhibition [3] 0% | outcome [5] | outcome [6] | outcome [7] | outcome [8]
active: growth inhibition [1] 51% | growth inhibition [4] 101%

CN(C)Cc1ccc2cc(NC(=O)c3ccc(-c4ccc(Cl)cc4)cc3)ccc2c1
inactive: growth inhibition [1] 22% | inhibition [2] 21% | inhibition [3] -3% | outcome [5] | outcome [6] | outcome [7] | outcome [8]
active: growth inhibition [4] 92%

FC(F)(F)c1ccc2nc(-c3ccc(-c4ccc(CNCc5cnn(-c6ccccc6)n5)cc4)s3)[nH]c2c1
inactive: inhibition [2] 27% | inhibition [3] -2% | outcome [5] | outcome [6] | outcome [7] | outcome [8]
active: growth inhibition [1] 89% | growth inhibition [4] 100%

Cn1c(Sc2ncnc3sccc23)nc2ccccc21
inactive: inhibition [2] -12% | inhibition [3] 5% | outcome [5] | outcome [6] | outcome [7] | outcome [8]
active: growth inhibition [1] 100% | growth inhibition [4] 100%

CCN(CC)CCN(Cc1ccc(-c2ccc(Cl)cc2)cc1)C(=O)Cn1cc(CN(C)C)c(=O)nc1SCc1ccc(F)cc1
active: growth inhibition [1] 99% | growth inhibition [4] 99%
inactive: inhibition [2] 49% | inhibition [3] 1% | outcome [5] | outcome [6] | outcome [7] | outcome [8]

Cc1cc(-c2ccc3c(c2)CCN(CCC2CCC(NC(=O)/C=C/c4ccccc4F)CC2)CC3)on1 (configuration not stated)
active: growth inhibition [4] 94%
inactive: growth inhibition [1] 13% | inhibition [2] 26% | inhibition [3] -4% | outcome [5] | outcome [6] | outcome [7] | outcome [8]
